# In PubChem BioAssay (Tox21):
# Unmarked numbers belong to inactive results. Inconclusive results are not listed. Where a call stands in place of a potency, no number is given. Activity calls are given as the source filed them. Unless noted, calls follow the shape of the dose curve; as a rule, active = well fitted curve in the direction sought with a large enough effect in the repeat runs; inconclusive = weak or mixed curves; inactive = no such curve, though single readings can be large; an effect the other way counts as inactive or inconclusive.
# Legend:
# [1] = qHTS assay for small molecule agonists of the p53 signaling pathway (AID 651631; calls by dose curve; also: nearly all actives have a fitted effect of over 15% in size; also: potency is read from the fitted curve at half-maximal effect)
# Summary of the method: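 HCT-116 p53RE-bla reporter line, 16 h compound treatment at 37 °C, then fluorescence after 2 h with B/G FRET substrate.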
# [2] = qHTS assay for small molecule agonists of the p53 signaling pathway - cell viability (AID 651633; calls by dose curve;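 also: p53RE-bla HCT reporter cells with a stable beta-lactamase p53 reporter; series mostly up to about 83 µM; nearly all actives have a fitted effect of over 30% in size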)
# Summary of the method: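 p53RE-bla cells were treated with compound for 16 hours at 37 C. Cytotoxicity was then measured as CellTiter-Glo luminescence after 30 min at room temperature.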
# [3] = qHTS assay for small molecules that induce genotoxicity in human embryonic kidney cells expressing luciferase-tagged ATAD5 - cell viability (AID 651634; calls by dose curve; also: nearly all actives have a fitted effect of over 25% in size)
# Summary of the method: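 Seeding of 2,000 HEK293T ATAD5-luciferase cells per well preceded pin-tool compound transfer. Plates sat 15.5 hr at 37C under 5% CO2, then fluorescence was read after 30 min with CellTiter-Fluor.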
# [4] = qHTS assay for small molecule disruptors of the mitochondrial membrane potential (AID 720635); also: potency is read from the fitted curve at half-maximal effect
# Summary of the method: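 HepG2 cells exposed to compound 1 hr at 37C, then Mito-MPS dye 30 min. Ratio read of aggregate (540/590 nm) versus monomer (490/535 nm) fluorescence.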
# [5] = qHTS assay to test for compound auto fluorescence at 590 nm (red) in HepG2 cells (AID 720674)
# Summary of the method: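 HepG2 cells, 2,000 per well in MEM with 10% FBS, attached overnight at 37 C, then got 23 nL compound or DMSO. After 1 hr at 37 C, 5% CO2, red fluorescence was read at 540/590 nm against Rose Bengal sodium as reference.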
# [6] = qHTS assay to test for compound auto fluorescence at 535 nm (green) in HepG2 cells (AID 720675)
# [7] = qHTS assay to test for compound auto fluorescence at 460 nm (blue) in HEK293 cells (AID 720678)
# Summary of the method: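 Blue read-out at excitation 405 nm and emission 460 nm follows overnight compound exposure of HEK293 cells at 37C in 5% CO2. Activity is given as auto fluorescence equivalency to triamterene.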
# [8] = qHTS assay to test for compound auto fluorescence at 590 nm (red) in HEK293 cells (AID 720679)
# Summary of the method: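 Red channel, Ex/Em 540/590nm; signal expressed as equivalency to Rose Bengal sodium. HEK293, 2,000 cells/well, 10% dialyzed FBS; 23 nL compound pinned after 4-5 hr attachment; overnight 37C/5% CO2 before reading.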
# [9] = qHTS assay to test for compound auto fluorescence at 535 nm (green) in HEK293 cells (AID 720680)
# [10] = qHTS assay to test for compound auto fluorescence at 460 nm (blue) in HEK293 cell free culture (AID 720681)
# Summary of the method: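 Compounds were added to cell-free DMEM with 10% FBS and fluorescence read directly. The blue channel used 405 nm excitation and 460 nm emission, with triamterene as the reference fluorophore.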
# [11] = qHTS assay to test for compound auto fluorescence at 535 nm (green) in HEK293 cell free culture (AID 720682)
# Summary of the method: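 Steps: dispense DMEM/10% FBS into empty wells; pin in compound or DMSO; measure fluorescence at 485/535 nm. Values are fluorescein equivalents.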
# [12] = qHTS assay to test for compound auto fluorescence at 590 nm (red) in HEK293 cell free culture (AID 720683)
# Summary of the method: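 Cell-free wells of DMEM with 10% FBS received compound, and intrinsic fluorescence was read at excitation/emission 540/590 nm. Values expressed as equivalence to Rose Bengal sodium.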
# [13] = qHTS assay to test for compound auto fluorescence at 590 nm (red) in HepG2 cell free culture (AID 720684)
# Summary of the method: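 Compounds are added to culture medium (MEM, 10% FBS) lacking cells, then fluorescence is read at excitation 540 nm, emission 590 nm, with Rose Bengal sodium as the equivalency standard.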
# [14] = qHTS assay to test for compound auto fluorescence at 460 nm (blue) in HepG2 cell free culture (AID 720685)
# Summary of the method: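 Compound (23 nL) or DMSO pinned into cell-free MEM with 10% FBS; blue fluorescence read at 405/460 nm excitation/emission, expressed as auto-fluorescence equivalency to triamterene.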
# [15] = qHTS assay to test for compound auto fluorescence at 535 nm (green) in HepG2 cell free culture (AID 720686)
# [16] = qHTS assay to test for compound auto fluorescence at 460 nm (blue) in HepG2 cells (AID 720687)
# Summary of the method: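 HepG2 cells in MEM with 10% FBS, attached overnight at 37 C, were exposed to compound or DMSO for 1 hr at 37 C, 5% CO2. Blue fluorescence was read at 405/460 nm, with triamterene as reference fluorophore.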
# [17] = biological target: Glucocorticoid receptor (Homo sapiens) (UniProt P04150); experiment: qHTS assay to identify small molecule agonists of the glucocorticoid receptor (GR) signaling pathway (AID 720691; active = well fitted activation curve with a large enough effect in the signal ratio in the repeat runs, not every such curve was filed as active; the % refers to the signal ratio)
# Summary of the method: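 Reporter read-out: fluorescence intensity following 2 h room-temperature LiveBLAzer B/G FRET substrate loading. Prior step: GR-bla HeLa cells held 4 h, then treated 18 h at 37 C.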
# [18] = qHTS assay for small molecule disruptors of the mitochondrial membrane potential - cell viability (AID 720634; calls by dose curve;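 also: human HepG2 liver cancer cells; series mostly up to about 83 µM; nearly all actives have a fitted effect of over 20% in size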)
# Summary of the method: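 Measuring cytotoxicity alongside mitochondrial potential, the screen quantified ATP by luminescence in HepG2 cells after 1 hr compound incubation and a 30 min room-temperature CellTiter-Glo step.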
# [19] = qHTS assay for small molecules that induce genotoxicity in human embryonic kidney cells expressing luciferase-tagged ATAD5 (AID 651632); also: nearly all actives have a fitted effect of over 15% in size
# Summary of the method: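 Reporter cells (HEK293T) express luciferase-tagged ATAD5, a protein that accumulates after DNA damage. Treat 16 hr at 37C/5% CO2, add Amplite, wait 30 min at RT, and read luminescence.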
# [20] = biological target: Glucocorticoid receptor (Homo sapiens) (UniProt P04150); experiment: qHTS assay to identify small molecule antagonists of the glucocorticoid receptor (GR) signaling pathway (AID 720692; active = well fitted inhibition curve with a large enough effect in the signal ratio in the repeat runs, not every such curve was filed as active; the % refers to the signal ratio)
# Summary of the method: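 Dexamethasone (5 nM final) stimulated a stably integrated GRE-beta-lactamase reporter in HeLa cells during 18 h co-incubation with compounds; signal was quantified as fluorescence intensity of B/G FRET substrate after 2 h.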
# Sequence of Glucocorticoid receptor (Homo sapiens) (P04150 whole entry, looked up): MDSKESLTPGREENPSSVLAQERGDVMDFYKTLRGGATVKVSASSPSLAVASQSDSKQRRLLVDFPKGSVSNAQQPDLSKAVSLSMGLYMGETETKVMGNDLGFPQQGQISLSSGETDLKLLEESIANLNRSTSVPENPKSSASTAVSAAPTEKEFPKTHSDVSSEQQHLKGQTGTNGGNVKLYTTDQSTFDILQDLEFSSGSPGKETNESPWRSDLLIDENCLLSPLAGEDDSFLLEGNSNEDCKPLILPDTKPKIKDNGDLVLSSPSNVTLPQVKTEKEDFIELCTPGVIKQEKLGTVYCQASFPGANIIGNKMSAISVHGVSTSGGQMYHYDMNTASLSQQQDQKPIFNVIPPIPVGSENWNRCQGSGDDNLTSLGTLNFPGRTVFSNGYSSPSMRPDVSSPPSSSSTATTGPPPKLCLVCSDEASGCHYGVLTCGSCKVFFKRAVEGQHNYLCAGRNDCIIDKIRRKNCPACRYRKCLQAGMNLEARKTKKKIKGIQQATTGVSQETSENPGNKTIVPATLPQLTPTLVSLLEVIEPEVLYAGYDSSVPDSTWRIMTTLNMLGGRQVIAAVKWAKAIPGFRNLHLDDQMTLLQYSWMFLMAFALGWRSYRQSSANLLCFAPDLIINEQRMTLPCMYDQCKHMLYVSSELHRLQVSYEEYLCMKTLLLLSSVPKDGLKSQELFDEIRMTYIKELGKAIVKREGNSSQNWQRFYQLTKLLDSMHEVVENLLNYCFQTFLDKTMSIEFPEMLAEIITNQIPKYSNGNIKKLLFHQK
Compound,Potency [1],Potency [2],Potency [3],Potency [4],outcome [5],outcome [6],outcome [7],outcome [8],outcome [9],outcome [10],outcome [11],outcome [12],outcome [13],outcome [14],outcome [15],outcome [16],outcome [17],Potency [18],Potency [19],Potency [20]
CCCCc1c(C)nc(NCC)nc1OS(=O)(=O)N(C)C,inactive,inactive,inactive,21.7 µM (active),inactive,inactive,inactive,inactive,inactive,inactive,inactive,inactive,inactive,inactive,inactive,inactive,inactive,,,
Cn1cc[n+](C)c1 (tested in a mixture with another compound),inactive,inactive,inactive,inactive,inactive,inactive,inactive,inactive,,inactive,inactive,inactive,inactive,inactive,inactive,inactive,,inactive,,
Cc1ccc(-c2c(Cl)nc(C#N)n2S(=O)(=O)N(C)C)cc1,15.3 µM (active),,inactive,1.09 µM (active),inactive,inactive,inactive,,inactive,inactive,inactive,inactive,inactive,inactive,inactive,inactive,inactive,,inactive,
Clc1ccc(C2(Cn3cncn3)CC(Br)CO2)c(Cl)c1 (stereo not given),inactive,inactive,inactive,,inactive,inactive,inactive,inactive,inactive,inactive,inactive,inactive,inactive,inactive,inactive,inactive,inactive,,,
CC(=O)CCC(C)=O,inactive,inactive,inactive,,inactive,inactive,inactive,inactive,inactive,inactive,inactive,inactive,inactive,inactive,,inactive,inactive,inactive,,inactive
S=C=NCc1ccccc1,69.3 µM (active),inactive,,55 µM (active),inactive,inactive,inactive,inactive,inactive,inactive,inactive,inactive,inactive,inactive,,inactive,inactive,inactive,,inactive
NNC(=O)c1cccnc1,inactive,inactive,inactive,,,inactive,inactive,inactive,inactive,inactive,inactive,inactive,inactive,inactive,inactive,inactive,,inactive,,
C=CC(=O)OC,inactive,inactive,inactive,,inactive,inactive,inactive,inactive,inactive,inactive,inactive,inactive,inactive,inactive,inactive,,,inactive,,
COC(N)=O,inactive,inactive,inactive,inactive,inactive,inactive,inactive,inactive,inactive,inactive,inactive,inactive,inactive,inactive,inactive,inactive,inactive,inactive,,
NCCCNCCCN,inactive,inactive,inactive,,inactive,inactive,inactive,,,inactive,inactive,inactive,inactive,inactive,inactive,inactive,inactive,inactive,,
CNC(C)Cc1ccccc1OC (stereo not given),inactive,inactive,inactive,inactive,inactive,inactive,inactive,inactive,inactive,inactive,inactive,inactive,inactive,inactive,inactive,inactive,,inactive,,inactive
CC1(C)[C@H](C=C(Cl)Cl)[C@@H]1C(=O)O[C@@H](C#N)c1cccc(Oc2ccccc2)c1,inactive,,inactive,,inactive,inactive,inactive,inactive,inactive,inactive,inactive,inactive,inactive,inactive,inactive,,inactive,,inactive,
CCC(Br)(CC)C(=O)NC(N)=O,inactive,inactive,inactive,inactive,inactive,inactive,inactive,,inactive,inactive,inactive,inactive,inactive,inactive,inactive,inactive,,inactive,,
CCCCCC[N+](=O)[O-],inactive,inactive,,,inactive,inactive,inactive,inactive,inactive,inactive,inactive,inactive,inactive,inactive,inactive,,inactive,inactive,,inactive
COc1ccc(-c2ccccc2)cc1NNC(=O)OC(C)C,inactive,inactive,,56.8 µM (active),inactive,inactive,inactive,inactive,inactive,inactive,inactive,inactive,inactive,inactive,inactive,inactive,,inactive,inactive,
Nc1ccc(N=Nc2ccc(-c3ccc(N=Nc4c(S(=O)(=O)O)cc5cc(S(=O)(=O)O)c(N=Nc6ccccc6)c(O)c5c4N)cc3)cc2)c(N)c1,inactive,inactive,inactive,6.24 µM (active),inactive,inactive,inactive,inactive,inactive,inactive,inactive,inactive,inactive,inactive,inactive,inactive,,inactive,,
CCCN(CC1CC1)c1c([N+](=O)[O-])cc(C(F)(F)F)cc1[N+](=O)[O-],inactive,inactive,inactive,30.6 µM (active),inactive,inactive,inactive,inactive,inactive,inactive,inactive,inactive,inactive,inactive,inactive,inactive,inactive,inactive,,inactive
